Results with a measured potency or affinity are listed apart. The source made the active and inactive calls.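 How the source made its calls: active means a dose-response curve fit returns a half-maximal inhibitory concentration, extrapolated values included; inactive means the fit returns no such concentration.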
Biological target: HMG-CoA reductase [Enterococcus faecalis] (UniProt Q9FD70)
Assay: class II HMG-CoA reductase inhibition potency – biochemical, Enterococcus faecalis, confirmation (AID 1233)
Details: purified E. faecalis HMGR, NADPH absorbance 340 nm kinetics; series mostly up to 100 µM

Row | SMILES | outcome
1 | CC(=O)Nc1ccc(C(=O)CSc2nnc(Cc3ccccc3)o2)cc1 | inactive
2 | NS(=O)(=O)c1ccc(CCN=C(NS(=O)(=O)c2cccs2)c2ccccc2)cc1 | inactive
3 | CCn1c(SCC(=O)N/N=C/c2ccc(C)o2)nnc1-c1ccccc1 | inactive
4 | COc1ccc(Nc2ccc(S(=O)(=O)N3CCCCC3)cc2[N+](=O)[O-])cc1 | inactive
5 | Cc1cnc(NC(=O)c2cc3ccccc3o2)s1 | inactive
6 | O=C(O)C(Cc1ccccc1)N1C(=O)C2CCCCC2C1=O (stereo unspecified) | inactive
7 | O=C(O)c1cc(CN2CCOCC2)oc1-c1ccccc1 | inactive
8 | CCOc1cc(S(=O)(=O)N(CC)CC)c(OCC)cc1-n1cnnn1 | inactive
9 | CCOc1ccc(/C(O)=C2/C(=O)C(=O)N(CC3CCCO3)C2c2ccco2)cc1 (stereo unspecified) | inactive
10 | c1ccc(-c2nnc(SCc3nnc(-c4cccs4)o3)o2)cc1 | inactive
11 | O=C(NCCOc1ccccc1Cl)C(=O)c1c[nH]c2ccccc12 | inactive
12 | CN(CC(=O)NCCc1ccccc1)S(=O)(=O)c1ccccc1 | inactive
13 | COc1ccc(N=CC2=C(O)c3ccccc3C2=O)c(OC)c1 | inactive
14 | CCOC(=O)c1sc(NC(=O)CSc2n[nH]c(CC)n2)nc1C | inactive
15 | O=C(NCCCn1ccnc1)c1ccc(S(=O)(=O)N2CCOCC2)cc1 | inactive
16 | CCOC(=O)/C(C#N)=C/c1ccc(SC)cc1 | inactive
17 | O=C(O)c1cc(-c2ccc(N3CCOCC3)cc2)nn1-c1ccccc1Cl | inactive
18 | CN(C1CCCC1)C1CCN(C(=O)CNC(=O)/C=C/c2ccccc2)CC1 | inactive
19 | COc1ccc(N(C(C)C(=O)N/N=C/c2ccc(OC(C)C)cc2)S(C)(=O)=O)cc1 (stereo unspecified) | inactive
20 | CC(=O)Nc1ccc(S(=O)(=O)N2CCCC2C(=O)O)cc1 (stereo unspecified) | inactive
21 | O=c1oc2ccccc2c(O)c1C=Nc1cccnc1 | inactive
22 | COc1ccc(N2C(=O)C(CN3CCCCC3)C2c2ccccc2)cc1 (stereo unspecified) | inactive
23 | Cc1ccccc1NC(=S)NCc1ccc2c(c1)cc(C)n2C | inactive
24 | CCCC(=O)Nc1sc(C(=O)Nc2cccc(N)c2)c(C)c1C(=O)OC | inactive
25 | O=C1OC(c2cccs2)=N/C1=C/c1ccc(-c2cccc(C(=O)O)c2)o1 | inactive
26 | S=C(NCc1ccccc1)N1CCN(c2cccc(Cl)c2)CC1 | inactive

Row | SMILES | outcome
27 | O=C1NCCCC1C(=O)Nc1ccccc1C(F)(F)F (stereo unspecified) | inactive
28 | Cc1ccc2nsnc2c1N | inactive
29 | O=[N+]([O-])c1ccc(N2CCCCC2)c(-c2nn[nH]n2)c1 | inactive
30 | CC(NCCC(c1ccccc1)c1ccccc1)c1ccccc1 (stereo unspecified) | inactive
31 | COc1ccccc1Sc1ccccc1/C=N/NC(N)=O | inactive
32 | Cc1ccc(NC(=O)NC2CCCCC2)cc1S(=O)(=O)N1CCOCC1 | inactive
33 | CN(C)S(=O)(=O)c1cccc(NC(=O)Cn2cc(C(F)(F)F)cc(Cl)c2=O)c1 | inactive
34 | COc1cc(OC)cc(C(=O)NC(C(=O)O)C23CC4CC(CC(C4)C2)C3)c1 (stereo unspecified) | inactive
35 | Cc1cc(C)nc(N(C#N)CC(=O)N2CCC(C(N)=O)CC2)n1 | inactive
36 | Cc1ccc(-n2c(SCC(=O)N(C)C3CCS(=O)(=O)C3)nc3ccccc3c2=O)cc1 (stereo unspecified) | inactive
37 | Clc1ccc(NNc2ccnc3cc(Cl)ccc23)cc1 | inactive
38 | COc1cccc(NC(=O)c2ccc3snnc3c2)c1 | inactive
39 | CN(C)c1ccc2c3c(ccc(N(C)C)c13)COC2 | inactive
40 | COC(=O)C(C)n1cnc2c(nnn2-c2ccc(OC)cc2)c1=O (stereo unspecified) | inactive
41 | O=C(CCn1cnnn1)Nc1ccc(Cl)c(Cl)c1 | inactive
42 | Cc1cccc(/C=N/NC(=O)c2cc(-c3cccnc3)nc3c2c(C)nn3-c2ccccc2)c1 | inactive
43 | CCOC(=O)C(CC)n1cnc2c(nnn2-c2ccc(OC)cc2)c1=O (stereo unspecified) | inactive
44 | CCOC(=O)Cc1csc(NC(=O)COc2cccc(C)c2)n1 | inactive
45 | CCN(CCNCC(O)COCc1ccc(Cl)cc1)c1cccc(C)c1 (stereo unspecified) | inactive
46 | CCCCC(=O)Nc1nnc(C2=COCCO2)o1 | inactive
47 | COc1ccc(-c2[nH]nc3c2C(c2ccsc2)C(C#N)=C(N)O3)cc1 (stereo unspecified) | inactive
48 | Cc1ccc(-c2noc(CSc3nnc(Cc4ccccc4)n3-c3ccc(Cl)cc3)n2)cc1 | inactive
49 | COC1(OC)N=C(NC(=O)Nc2ccccc2)C2(C#N)C(c3ccccc3)C12C#N (stereo unspecified) | inactive
50 | CC1CN(Cc2cnc(Cl)s2)CC(C)O1 (stereo unspecified) | inactive
51 | Cc1nc(NC(=O)COC(=O)CCS(=O)(=O)c2ccccc2Cl)c(Cl)cc1Cl | inactive
52 | CCN(CC)CCNC(=O)C(=O)NCC1OCCN1C(=O)c1ccc2c(c1)OCO2 (stereo unspecified) | inactive

Row | SMILES | outcome
53 | Cc1cc(SCn2nnc3ccccc3c2=O)nc2ccccc12 | inactive
54 | Cc1nnc(SCc2c(Cl)cccc2Cl)n(N)c1=O | inactive
55 | CCc1c(C)nc2ncnn2c1NCCc1ccccc1 | inactive
56 | COC(=O)c1ccccc1NC(=O)CSc1nnc(CNS(=O)(=O)c2ccc(C)cc2)n1C | inactive
57 | CCOc1cccc2cc(C(N)=O)c(=NCc3ccccc3)oc12 | inactive
58 | CCN(C(=O)Cn1cc(C(F)(F)F)ccc1=O)c1c(N)n(Cc2ccccc2)c(=O)[nH]c1=O | inactive
59 | Cc1cc(C)cc(-n2c3nc4ccccc4nc3c3c(=O)n(Cc4ccco4)cnc32)c1 | inactive
60 | O=S(=O)(NCC1CCCO1)c1ccc2c(c1)OCCO2 (stereo unspecified) | inactive
61 | COc1cc2c(cc1OC)C(C(=O)Nc1ccc3c(c1)OCCO3)C(c1cccnc1)N(C)C2=O (stereo unspecified) | inactive
62 | O=C1c2ccccc2C(=O)C1c1ccc2ccccc2n1 | inactive
63 | O=C(COC(=O)c1cccnc1)c1ccc(Cl)c(Cl)c1 | inactive
64 | Cn1c(CSc2nc3ccccc3s2)nc2ccccc21 | inactive
65 | CCc1c(C)nc2c(C#N)c(C)[nH]n2c1=O | inactive
66 | CS(=O)(=O)N1CCc2cc(S(=O)(=O)N3CCCCC3)ccc21 | inactive
67 | CN(C)C(=O)CSc1n[nH]c(=O)[nH]c1=O | inactive
68 | CCN(C(=O)CCc1nc(-c2ccccc2F)no1)c1cc(OC)ccc1OC | inactive
69 | O=C(Nc1ccncc1)c1ccc(C(=O)Nc2ccncc2)cc1 | inactive
70 | Cc1ccc(NC(=O)C(=O)NCc2ccc(/C=N/NC(=O)c3c(C)nc4cc(C)ccn34)o2)cc1 | inactive
71 | COc1cccc(-c2nnc3sc(-c4cccs4)nn23)c1 | inactive
72 | CCN(CC)CCOc1nc(C)nc2c1oc1ccccc12 | inactive
73 | O=C(Cn1cc(C(=O)C(F)(F)F)c2ccccc21)N1CCOCC1 | inactive
74 | COc1ccc(Cn2c(=O)sc3ccccc3c2=O)cc1 | inactive
75 | CCC1CCCCN1C(=O)CCn1ccnc1 (stereo unspecified) | inactive
76 | CCCCCC/C(C)=C1/SC(=S)NC1=O | inactive

Reference: PubChem BioAssay AID1233 (SRMLSC, 2008)
